Assay results reported in PubChem BioAssay (EPA / NIEHS).
Where “and” joins values, the source holds several entries; their conditions need not be identical. Equal values may be shown once. Inconclusive results are not listed. Calls of active or inactive are those of the source. The calls were made as follows: active = hit-call score of the fitted dose curve at least 0.9, where 1 is the maximum; inconclusive = response in the unintended direction; inactive = score below 0.9. Where a SMILES comes first, the peptide text is derived from it. Bridges are numbered along the chain shown (N, C = ends). [ ]: non-standard residue; d: D form. Orn = NCCC[C@H](N)C(=O)O; Mpa = O=C(O)CCS

Experiments:
[1] = TOX21_p53_BLA_p2_viability: Viability Assessment in the Tox21 HCT-116 p53 Agonism Beta-lactamase Assay, Phase 2 (AID 2283591);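 also: actives lower the ATP signal meaning cytotoxicity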
Method in brief: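 Cytotoxicity readout: CellTiter-Glo ATP luminescence, 30 min at room temperature, after the beta-lactamase read. Cells were HCT116 exposed 16 h at 37C to compounds pin-transferred at 217-fold dilution from DMSO stocks.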

[2] = biological target: Cellular tumor antigen p53 (Homo sapiens) (UniProt P04637); assay: TOX21_p53_BLA_p2_ratio: Tox21 HCT-116 p53 Agonism Beta-lactamase Assay, Ratio, Phase 2 (AID 2283592)
Chain of Cellular tumor antigen p53 (Homo sapiens) (P04637 whole entry, looked up): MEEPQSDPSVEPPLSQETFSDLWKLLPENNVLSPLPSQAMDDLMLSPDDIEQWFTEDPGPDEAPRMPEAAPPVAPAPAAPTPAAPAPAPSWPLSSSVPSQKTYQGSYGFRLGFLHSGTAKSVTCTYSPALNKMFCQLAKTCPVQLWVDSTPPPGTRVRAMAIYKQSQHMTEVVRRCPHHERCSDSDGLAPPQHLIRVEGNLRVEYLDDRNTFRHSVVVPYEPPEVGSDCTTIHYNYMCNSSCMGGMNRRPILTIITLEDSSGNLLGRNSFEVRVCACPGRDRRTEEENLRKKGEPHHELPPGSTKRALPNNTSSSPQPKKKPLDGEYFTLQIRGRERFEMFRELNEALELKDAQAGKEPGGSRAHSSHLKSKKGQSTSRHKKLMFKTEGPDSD
Method in brief: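 HCT116 p53-bla; 4000 cells/well; 5 h pre-incubation; cpd in DMSO, 217-fold dilution; 16 h 37C/5% CO2; CCF4-AM 2 h RT; Ex 405, Em 460/530 ratio; DMSO = baseline; positive fitting direction.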

[3] = TOX21_p53_BLA_p3_viability: Viability Assessment in the Tox21 HCT-116 p53 Agonism Beta-lactamase Assay, Phase 3 (AID 2283593);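 also: cells exposed to compound for 16 h before reading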
Method in brief: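 Cellular ATP was quantified by CellTiter-Glo luminescence, read after 30 min at room temperature. Beforehand, HCT116 cells (4000/well) received compound 5 h post-seeding, 217-fold diluted from DMSO, then incubated 16 h at 37C.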

[4] = TOX21_p53_BLA_p4_viability: Viability Assessment in the Tox21 HCT-116 p53 Agonism Beta-lactamase Assay, Phase 4 (AID 2283597);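 also: hits lower the luminescence signal meaning cytotoxicity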
Method in brief: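 Cells plated, 5 h pre-incubation; DMSO compounds pinned (217-fold dilution); 16 h, 37C/5% CO2; CCF4-AM 2 h RT; CellTiter-Glo 30 min RT; luminescence read.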

[5] = biological target: Cellular tumor antigen p53 (Homo sapiens) (UniProt P04637); assay: TOX21_p53_BLA_p5_ratio: Tox21 HCT-116 p53 Agonism Beta-lactamase Assay, Ratio, Phase 5 (AID 2283599)
Method in brief: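 Beta-lactamase reporter ratio (blue 460 nm over green 530 nm, 405 nm excitation) after 2 h CCF4-AM loading, in HCT-116 cells exposed 16 h at 37 C to compounds pinned at 217-fold dilution. Increases relative to DMSO baseline scored.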

[6] = TOX21_p53_BLA_p5_viability: Viability Assessment in the Tox21 HCT-116 p53 Agonism Beta-lactamase Assay, Phase 5 (AID 2283600)
Method in brief: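 4000 cells/well; 5 h pre-incubation; DMSO compounds pin-transferred, 217-fold dilution; 16 h, 37C/5% CO2; CCF4-AM 2 h RT; CellTiter-Glo 30 min RT; luminescence.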

[7] = TOX21_PR_BLA_Followup_Agonist_viability: Viability Assessment in the Tox21 HEK293 Progesterone Receptor (PR) Agonism Beta-lactamase Follow-Up Assay (AID 2283935);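 also: signal loss means lower viability so actives are cytotoxic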
Method in brief: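 Multiplexed viability counter-screen: ATP-coupled luciferase signal measured after 30 min at room temperature, following 16 hr compound treatment of PR-UAS-bla HEK293T cells grown in charcoal-stripped serum.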

[8] = TOX21_PR_BLA_Followup_Antagonist_viability: Viability Assessment in the Tox21 HEK293 Progesterone Receptor (PR) Antagonism Beta-lactamase Follow-Up Assay (AID 2283936);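 also: hits lower the luminescence signal meaning cytotoxicity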
Method in brief: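 PR-UAS-bla HEK293T cells (3,000/well, 2% charcoal-stripped FBS) given compound plus R5020 agonist, 16 h at 37C. CellTiter-Glo added after bla read, 30 min at room temperature; luminescence loss indicates cytotoxicity.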

[9] = TOX21_PR_LUC_Followup_Antagonist_viability: Viability Assessment in the Tox21 HEK293 Progesterone Receptor (PR) Antagonism Luciferase Follow-Up Assay (AID 2283940)
Method in brief: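 Cellular ATP, measured with luciferase-coupled CellTiter-Glo, served as the viability endpoint after HEK293-PR-A-luc cells were exposed to test compounds for 16 h at 37C.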

[10] = TOX21_PR_LUC_Followup_Agonist_viability: Viability Assessment in the Tox21 HEK293 Progesterone Receptor (PR) Agonism Luciferase Follow-Up Assay (AID 2283941);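 also: loss of signal means cytotoxicity so actives lower viability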
Method in brief: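 Luminescent ATP quantitation (CellTiter-Glo) serves as the read-out; a drop flags cytotoxic compounds. Cells are HEK293-PR-A-luc grown in 10% charcoal-stripped FBS, plated 3,000/well, and exposed to compound for 16 h.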

[11] = biological target: Cellular tumor antigen p53 (Homo sapiens) (UniProt P04637); assay: TOX21_p53_BLA_p4_ratio: Tox21 HCT-116 p53 Agonism Beta-lactamase Assay, Ratio, Phase 4 (AID 2283601)
Method in brief: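 Signal is the blue/green (460nm/530nm) ratio of cleaved versus uncleaved CCF4-AM substrate, read after 2 h substrate loading. Cells were HCT116 carrying the p53-responsive beta-lactamase reporter, dosed 16 h at 37C, 5% CO2; CellTiter-Glo measured in parallel.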

[12] = biological target: Thyroid hormone receptor alpha (Rattus norvegicus) + Thyroid hormone receptor beta (Rattus norvegicus) (UniProt P18113+P63059); assay: TOX21_TR_LUC_GH3_Antagonist_Followup: Tox21 GH3 Thyroid Hormone Receptor Antagonism Luciferase Follow-Up Assay (AID 2283942)
Method in brief: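 Confirmatory qHTS, antagonist mode: T3 (1.0 nM final) + test cpd, 15 conc, 92 uM–5nM final, GH3 rat pituitary line, 24 h, 37C. Luc reporter, RLU vs DMSO.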

THRB (gene 7068) [13] = biological target: THRB (gene 7068) (UniProt P10828); assay: TOX21_TRB_BLA_Antagonist_Followup_ratio: Tox21 Thyroid Hormone Receptor beta Antagonism Beta-lactamase (BLA) Follow-Up Assay, Ratio (AID 2283958)
Chain of THRB (gene 7068) (P10828 whole entry, looked up, the tested form may be a part): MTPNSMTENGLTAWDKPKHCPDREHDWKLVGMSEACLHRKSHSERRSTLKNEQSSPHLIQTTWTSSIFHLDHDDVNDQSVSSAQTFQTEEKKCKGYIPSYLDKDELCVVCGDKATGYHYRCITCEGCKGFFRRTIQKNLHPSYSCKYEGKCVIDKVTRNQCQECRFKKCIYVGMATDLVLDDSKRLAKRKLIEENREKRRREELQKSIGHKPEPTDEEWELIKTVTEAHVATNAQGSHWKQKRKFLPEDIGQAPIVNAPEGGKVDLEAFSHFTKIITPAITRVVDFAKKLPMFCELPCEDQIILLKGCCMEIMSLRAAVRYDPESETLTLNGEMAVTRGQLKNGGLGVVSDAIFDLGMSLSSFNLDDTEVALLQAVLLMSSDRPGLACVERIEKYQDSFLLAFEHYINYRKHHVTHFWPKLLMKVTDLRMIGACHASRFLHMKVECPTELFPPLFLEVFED
Method in brief: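 In this antagonist-mode follow-up, a stably integrated GAL4-TRβ LBD fusion drives a UAS-beta-lactamase reporter in HEK293T cells. Loss of ratio signal relative to DMSO after 18 h treatment indicates activity; parallel CellTiter-Glo flags cytotoxicity.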

[14] = TOX21_TRB_BLA_Antagonist_Followup_viability: Viability Assessment in the Tox21 Thyroid Hormone Receptor beta Antagonism Beta-lactamase (BLA) Follow-Up Assay (AID 2283961)
Method in brief: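 TRβ-bla HEK293T (human TRβ LBD fused to GAL4 DBD), 3,000 cells/well, 2% charcoal-stripped FBS, phenol red-free medium; 18 h compound exposure, 37C; CellTiter-Glo 30 min RT; luminescence, loss-of-signal readout.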

THRB (gene 7068) [15] = biological target: THRB (gene 7068) (UniProt P10828); assay: TOX21_TRB_COA_Antagonist_Followup_ratio: Tox21 Thyroid Hormone Receptor beta Antagonism through Coactivator Recruitment Follow-Up Assay, Ratio (AID 2283967)
Method in brief: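 Test compound was incubated with 5.0 nM GST-TRβ LBD in 0.10% BSA. Then 200 nM fluorescein-SRC-2 peptide and 2 nM terbium anti-GST antibody were added. TR-FRET (520:495 nm) was measured and normalized to DMSO and T3 controls.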

[16] = biological target: Retinoic acid receptor RXR-alpha (Homo sapiens) (UniProt P19793); assay: TOX21_TR_RXR_BLA_Antagonist_Followup_ratio: Tox21 Thyroid Hormone Receptor beta Retinoid X Receptor alpha (RXRa) Antagonism Beta-lactamase (BLA) Follow-Up Assay, Ratio (AID 2283972)
Chain of Retinoic acid receptor RXR-alpha (Homo sapiens) (P19793 whole entry, looked up): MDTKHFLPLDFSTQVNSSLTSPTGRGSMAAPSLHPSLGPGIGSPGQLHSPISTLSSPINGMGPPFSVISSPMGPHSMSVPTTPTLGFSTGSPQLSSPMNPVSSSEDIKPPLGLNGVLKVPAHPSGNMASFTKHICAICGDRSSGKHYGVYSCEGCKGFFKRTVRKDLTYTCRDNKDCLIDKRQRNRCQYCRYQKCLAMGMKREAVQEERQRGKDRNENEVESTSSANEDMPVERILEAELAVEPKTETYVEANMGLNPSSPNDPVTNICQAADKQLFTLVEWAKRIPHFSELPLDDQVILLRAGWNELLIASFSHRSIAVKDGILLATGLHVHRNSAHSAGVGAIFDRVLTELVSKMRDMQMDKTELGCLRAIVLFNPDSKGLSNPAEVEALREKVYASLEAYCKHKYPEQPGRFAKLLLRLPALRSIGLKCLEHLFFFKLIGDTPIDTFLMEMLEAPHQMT
Method in brief: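 HEK293T RXRa-bla, 2% charcoal-stripped FBS medium, 16 h compound exposure at 37C, qHTS 11 conc x3. CCF4 FRET ratio ch2/ch1 (460:530), DMSO = baseline, loss-of-signal fit.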

[17] = TOX21_TR_RXR_BLA_Antagonist_Followup_viability: Viability Assessment in the Tox21 Thyroid Hormone Receptor beta Retinoid X Receptor alpha (RXRa) Antagonism Beta-lactamase (BLA) Follow-Up Assay (AID 2283979)
Method in brief: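 Follow-up compounds (11 concentrations, triplicate) were incubated 16 h at 37C/5% CO2 with HEK293T RXRa-bla cells seeded at 2,500/well in charcoal-stripped-serum medium. ATP content by CellTiter-Glo luminescence gave viability; curves fitted in both directions against DMSO.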

[18] = ACEA_ER_AUC_viability: ACEA Biosciences xCELLigence Real-Time Cell Analysis on Estrogen Receptor Agonism for Viability (AID 2283782);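 also: continuous compound exposure with impedance area under curve over 80 h; hit means loss of impedance signal meaning reduced cell growth or viability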
Method in brief: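 T-47D; phenol red-free RPMI1640 + 10% CS-FBS; 8 conc., 1:4 serial, max 100 uM final, ≤0.5% DMSO; n = 2; continuous exposure; impedance monitored to 80 h post-dose; AUC vs DMSO.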

Measured: AC50

C[C@]12CCC(=O)C=C1[C@@H]1C[C@@H]1[C@H]1[C@@H]3[C@@H]4C[C@@H]4[C@@]4(CCC(=O)O4)[C@@]3(C)CC[C@@H]12
active: [2] 43.4 µM
inactive: [1] | [3] | [4] | [5] | [6] | [7] | [8] | [9] | [10]

CCOc1ccc(C[C@H]2NC(=O)CCSSC[C@@H](C(=O)N3CCC[C@H]3C(=O)N[C@@H](CCCN)C(=O)NCC(N)=O)NC(=O)[C@H](CC(N)=O)NC(=O)[C@H]([C@@H](C)O)NC(=O)[C@H]([C@@H](C)CC)NC2=O)cc1 ([Mpa][dY](Et)ITNCP[Orn]G-NH2; disulfide 1-6)
inactive: [1] | [2] | [3] | [4] | [6] | [11]

C[N+]1(C)CCC(OC(=O)C(O)(c2ccccc2)C2CCCC2)C1 (stereo not given)
inactive: [1] | [2] | [3] | [4] | [5] | [6] | [11]

O=C(CCCCCCC(=O)Nc1ccccc1)NO
active: [2] 420 nM and 686 nM | [4] 4.47 µM and 7.11 µM | [5] 1.08 µM and 842 nM | [11] 904 nM and 534 nM | [12] 5.8 µM
not listed: [7] | [8] | [9] | [10] | [18]
inactive: all other assays above

On1nnc2ccccc21
inactive: [1] | [2] | [3] | [4] | [5] | [6] | [11]

Cc1cc(C(C)(C)C)c(O)c(C)c1Cn1c(=O)n(Cc2c(C)cc(C(C)(C)C)c(O)c2C)c(=O)n(Cc2c(C)cc(C(C)(C)C)c(O)c2C)c1=O
inactive: [1] | [2] | [3] | [4] | [6] | [11]

O=C(Nc1ccccc1)Nc1ccccc1
inactive: [1] | [2] | [3] | [4] | [6]

CN(C(=O)CCCOc1ccc2[nH]c(=O)ccc2c1)C1CCCCC1
inactive: [1] | [2] | [3] | [4] | [6]

Nc1ccncc1N
inactive: [1] | [2] | [3] | [4] | [5] | [11]

CC(C)CCCCCCN
inactive: [1] | [2] | [3] | [4] | [6]

CCN1CCC[C@H]1CNC(=O)c1cc(S(N)(=O)=O)ccc1OC
inactive: [1] | [2] | [3] | [4] | [6] | [11]

O=c1cc[nH]c(=O)[nH]1
inactive: [1] | [2] | [3] | [4] | [6] | [11]

CN(C(=O)CO)c1c(I)c(C(=O)NCC(O)CO)c(I)c(C(=O)NCC(O)CO)c1I (stereo not given)
inactive: [1] | [2] | [3] | [4] | [6] | [11]

Cc1[nH]cnc1CN1CCc2c(c3ccccc3n2C)C1=O
inactive: [1] | [2] | [3] | [5] | [6] | [11]

CC[C@H]1OC(=O)[C@H](C)[C@@H](O[C@H]2C[C@@](C)(OC)[C@@H](O)[C@H](C)O2)[C@H](C)[C@@H](O[C@@H]2O[C@H](C)C[C@H](N(C)C)[C@H]2O)[C@](C)(O)C[C@@H](C)CN(C)[C@H](C)[C@@H](O)[C@]1(C)O
inactive: [1] | [2] | [3] | [4] | [6] | [11]

NC(=O)COCCN1CCN(C(c2ccccc2)c2ccc(Cl)cc2)CC1 (stereo not given)
inactive: [1] | [2] | [3] | [4] | [6] | [11]

CNCCS(=O)(=O)O
inactive: [1] | [2] | [3] | [5] | [6] | [11]

CCN1CCN(c2cc3c(cc2F)c(=O)c(C(=O)O)cn3C2CC2)CC1
inactive: [1] | [2] | [3] | [5] | [6]

CCC(=O)C=CC1C(C)=CCCC1(C)C (stereo not given)
inactive: [1] | [2] | [3] | [5] | [6]

Oc1ccc2c(c1)OCO2
inactive: [1] | [2] | [3] | [4] | [6] | [11]

CC(=O)Oc1ccc(C(=C2CCCCC2)c2ccc(OC(C)=O)cc2)cc1
inactive: [1] | [2] | [3] | [4] | [11]

CCN(CC)S(=O)(=O)c1ccc(C(=O)O)cc1
inactive: [1] | [2] | [3] | [5]

CC(C)(C)OC=O
inactive: [1] | [2] | [3] | [5] | [6] | [11]

O=C(CCCN1CCC(C(=O)c2ccc(F)cc2)CC1)c1ccc(F)cc1
inactive: [1] | [2] | [3] | [4] | [6] | [11]

C=C(C)C(=O)OCCNC(C)(C)C
inactive: [1] | [2] | [3] | [4] | [6] | [18]

CC=C1[C@H]2C=C(C)C[C@]1(N)c1ccc(=O)[nH]c1C2
inactive: [1] | [2] | [3] | [5] | [6]
